Common to all, as to test: NCI-60 one-dose screen, 48 h (100 = growth as untreated, 0 = no growth, -100 = all killed)
Common to all, as to conditions: 10 µM

Experiment [1] deals with 786-0 renal.
Experiment [2] deals with DU-145 prostate.
Experiment [3] deals with K-562 leukemia.
Experiment [4] deals with MALME-3M melanoma.
The subject of experiment [5] is RXF 393 renal.
Experiment [6] concerns UACC-257 melanoma.
Experiment [7] has as its system SK-MEL-28 melanoma.
Experiment [8] relates to SK-MEL-2 melanoma.
Experiment [9] relates to EKVX NSCLC.
The test system of experiment [10] is SN12C renal.
In experiment [11] the test system is UO-31 renal.
The test system of experiment [12] is TK-10 renal.
Experiment [13] relates to ACHN renal.
Experiment [14] relates to CAKI-1 renal.
In experiment [15] the test system is A498 renal.
Experiment [16] deals with CCRF-CEM leukemia.
The subject of experiment [17] is MOLT-4 leukemia.
Experiment [18] deals with SR leukemia.
Experiment [19] concerns RPMI-8226 leukemia.
Experiment [20] deals with OVCAR-8 ovarian.

Ten compounds from PubChem BioAssay (NCI) can be followed below.

This is part of a sample that, as a whole, favours compounds with a hit. Of some 83,000 tested, about 20% had one in any assay.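 Single-dose data. Exposure time 48 hours. Values below 10 considered active.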 Values without a mark were called inactive. Activity calls are given as the source filed them.

`O=[N+]([O-])c1cccc(-c2nnc3c(/C=C/c4ccccc4O)nc4ccccc4n23)c1`: the growth in experiment [1] is 77.7%; in experiment [2], 63%; in [3] it was 24.1%; in experiment [4], 86.5%; in experiment [5] it was 52.6%; in experiment [6], 59.5%. The growth is 38.2% in experiment [7]; 84.1% in experiment [8]; 54.2% in experiment [9]; 63.4% in experiment [10]; 41.8% in [11]; 112% in [12]. In addition, the growth in [13] is 35.8%; in experiment [14], 40.6%; in experiment [15] it was 89.4%; in [16], 47.5%; in experiment [17], 38.7%; in [18], 51.8%. Further, the growth is 54.9% in experiment [19] and 58.1% in experiment [20].

For `CCOC(=O)C1=C(N)N(c2ccc(C)cc2)C2=C(C(=O)CC(C)(C)C2)C1c1ccccc1Br` (stereo not given), the growth was 83.9% in experiment [1]; 102% in experiment [2]; 50.6% in experiment [3]; 109% in experiment [4]; 86.5% in experiment [5]; 84.1% in experiment [6]. In addition, the growth is 93.7% in experiment [7]; 85% in [8]; 91% in experiment [9]; 85.2% in [10]; 76% in experiment [11]; 110% in [12]. The growth in experiment [13] is 85.9%; in experiment [14], 69.8%; in experiment [15] it was 108%; in [16], 39.5%; in experiment [17] it was 29.1%; in [18], 65.7%. Further, the growth was 35.5% in experiment [19] and 90.1% in [20].

With `COc1ccccc1-n1cc(C#N)c(N)c1C(=O)c1ccc(Cl)cc1Cl`, the growth is 52.8% in [1]; 35.4% in experiment [2]; 12.5% in experiment [3]; 37.6% in experiment [4]; -8.31% (active) in experiment [5]; 52.7% in [6]. Further, the growth in [7] is 57.5%; in experiment [8], -51.3% (active); in experiment [9], 29.6%; in experiment [10], 35%; in [11], 42.4%; in experiment [12], 55.8%. Besides, the growth in experiment [13] is 48.3%; in [14], 33.8%; in experiment [15] it was -0.709% (active); in experiment [16], 7.78% (active); in [17], 20.3%; in experiment [18] it was 11.5%. Moreover, the growth is 14.7% in experiment [19] and 34.7% in experiment [20].

As for `O=C(c1ccccc1)c1ccc2nc(-c3ccccc3Br)[nH]c2c1`, the growth was -89.9% (active) in experiment [1]; -76% (active) in experiment [2]; -3.28% (active) in [3]; -68.4% (active) in experiment [4]; -90.4% (active) in experiment [5]; -59.1% (active) in experiment [6]. Also, the growth was -26.7% (active) in experiment [7]; -93.9% (active) in experiment [8]; -76.8% (active) in experiment [9]; -42.8% (active) in experiment [10]; -99.1% (active) in experiment [11]; -77.7% (active) in [12]. In addition, the growth is -98.2% (active) in [13]; -92.8% (active) in experiment [14]; 9.77% (active) in [15]; -9.65% (active) in experiment [16]; -15.3% (active) in experiment [17]; -22.8% (active) in [18]. In addition, the figures for the growth in experiment [19] and in experiment [20] were -17.9% (active) and 12.6%, respectively.

For `O=C(CN1CCN(c2ncnc3c2cnn3-c2ccccc2)CC1)Nc1ccc(Cl)cc1`, the growth was 40.4% in experiment [1]; 57.5% in experiment [2]; 42.4% in experiment [3]; -56.2% (active) in experiment [4]; 74.4% in [5]; 49.9% in experiment [6]. The growth is 72.8% in experiment [7]; 34.2% in experiment [8]; 45% in experiment [9]; 46.6% in [10]; -60.5% (active) in experiment [11]; 97.3% in experiment [12]. For the same compound, the growth in experiment [13] was -80.7% (active); in [14] it was -39.7% (active); in experiment [15], 78.7%; in experiment [16], 51.9%; in [17], 7.06% (active); in [18], 36.9%. Moreover, the values for the growth in experiment [19] and in [20] were 44.4% and 56.6%, respectively.

Consider `C#C[C@]1(O)CC[C@H]2[C@@H]3CC=C4c5sc(Nc6ccc(C(F)(F)F)cn6)nc5CC[C@]4(C)[C@H]3CC[C@@]21C`, for which the growth in experiment [1] is -72.4% (active); in [2], 8.36% (active); in [3], 7.48% (active); in experiment [4], -13.1% (active); in experiment [5], -37.9% (active); in experiment [6], -3.66% (active). Further, the growth in experiment [7] was -16.5% (active); in [8], -26.8% (active); in experiment [9], -3.2% (active); in experiment [10], 7.3% (active); in experiment [11] it was -23.8% (active); in [12] it was 12.9%. The growth was 0.62% (active) in experiment [13]; 0.3% (active) in experiment [14]; -15.8% (active) in experiment [15]; 6.72% (active) in experiment [16]; -8.2% (active) in experiment [17]; 1.07% (active) in experiment [18]. Further, the growth in [19] is -6.6% (active); in experiment [20] it was -8.07% (active).

Consider `Nc1nnc(-c2c[nH]c3ncc(Br)cc23)c(-c2c[nH]c3ccc(Br)cc23)n1`, for which the growth in experiment [1] is 36.2%; in [2] it was 32.5%; in experiment [3], 15.2%; in experiment [4], 56.1%; in [5] it was -14.7% (active); in [6], 71%. Further, the growth in [7] was 45.6%; in experiment [8], 7.13% (active); in experiment [9], 46.2%; in [10], 46.9%; in experiment [11] it was 32.6%; in experiment [12] it was 67.8%. Also, the growth in experiment [13] is 37.3%; in [14] it was 28.1%; in experiment [15] it was -13% (active); in experiment [16], 5.14% (active); in experiment [17], 5.25% (active); in [18], 6.57% (active). The growth was 10.9% in experiment [19] and 34% in experiment [20].

`COc1ccc(OC)c(-n2cc(C#N)c(N)c2C(=O)c2ccc(Cl)cc2Cl)c1`: the growth in experiment [1] was 63.4%; in experiment [2] it was 65.6%; in [3], 14.1%; in [4] it was 50.3%; in experiment [5], 55.5%; in experiment [6], 63.6%. The growth is 59% in experiment [7]; -27.5% (active) in [8]; 42.7% in experiment [9]; 48.9% in experiment [10]; 56.7% in [11]; 78.8% in experiment [12]. Further, the growth in [13] was 53.3%; in [14] it was 36.9%; in [15], 28.3%; in experiment [16], 11.4%; in [17], 29.8%; in experiment [18], 13.7%. Moreover, the growth in experiment [19] was 39%; in experiment [20] it was 68.8%.

`O=C(c1ccc(Cl)cc1)C(c1c[nH]c2ccccc12)c1c[nH]c2ccccc12`: the growth is -87.6% (active) in experiment [1]; -91.7% (active) in experiment [2]; 0.546% (active) in experiment [3]; -91.5% (active) in [4]; -82.1% (active) in experiment [5]; -39.8% (active) in experiment [6]. Besides, the growth was -92.5% (active) in [7]; -66.5% (active) in experiment [8]; -69% (active) in [9]; -59.7% (active) in experiment [10]; -94.6% (active) in experiment [11]; -62.2% (active) in experiment [12]. Moreover, the growth in experiment [13] was -99.9% (active); in experiment [14], -90.3% (active); in experiment [15], 58.9%; in experiment [16] it was 2.45% (active); in experiment [17] it was -1.68% (active); in experiment [18], -12.2% (active). Moreover, the growth in experiment [19] was -27.9% (active); in experiment [20], -92.8% (active).

For `COc1cc2oc(-c3cccc(C(=O)Nc4ccc(Cl)cc4)c3)cc(=O)c2c(OCCNC(=O)[C@@H](N)CO)c1OC`, the growth in experiment [1] is 48.4%; in experiment [2] it was 77%; in experiment [3], -53.3% (active); in experiment [4] it was -56.9% (active); in [5], 41.5%; in experiment [6] it was -67.8% (active). In addition, the growth in experiment [7] is -74.9% (active); in experiment [8], 78.5%; in experiment [9] it was 54.7%; in [10], 43.9%; in experiment [11], 91.1%; in [12] it was 138%. The growth in [13] is 99.4%; in experiment [14] it was 45.9%; in [15] it was 177%; in experiment [16], -37.9% (active); in [17], -40.4% (active); in [18] it was -38.1% (active). Besides, the results for the growth in experiment [19] and in experiment [20] were -23.4% (active) and 26.3%, respectively.
